Compounds with a hit are over-represented: about 10% of the library has one in this group of screens.
MCF10A rereplic = induces DNA re-replication in MCF 10a normal breast cells; AID 624296; 350,000 compounds, 2.9% hits; MCF 10A DNA re-replication, Hoechst nuclear intensity, 48 h; Potency, µM (doses to about 46.1 µM), inactives show at the highest dose activity, positive = re-replication, usual class: activators; note: % of control where 0% means no effect; nearly all actives have a fitted effect of over 50% in size
RORg inh = blocks mouse ROR gamma transcriptional activity; P51450; Drosophila S2 Gal4-RORgamma UAS-luciferase reporter, 20 h; Potency, µM (doses to about 53.6 µM), for the others: at the highest dose activity change, negative = inhibition, actives largely listed as inhibitors; 310,000 compounds, 5.4% hits; AID 2551; note: % is set by controls: 0 for no effect and ±100 for the full control effect; nearly all actives have a fitted effect of over 60% in size
Target sequence (P51450 whole entry, looked up, the tested form may be a part): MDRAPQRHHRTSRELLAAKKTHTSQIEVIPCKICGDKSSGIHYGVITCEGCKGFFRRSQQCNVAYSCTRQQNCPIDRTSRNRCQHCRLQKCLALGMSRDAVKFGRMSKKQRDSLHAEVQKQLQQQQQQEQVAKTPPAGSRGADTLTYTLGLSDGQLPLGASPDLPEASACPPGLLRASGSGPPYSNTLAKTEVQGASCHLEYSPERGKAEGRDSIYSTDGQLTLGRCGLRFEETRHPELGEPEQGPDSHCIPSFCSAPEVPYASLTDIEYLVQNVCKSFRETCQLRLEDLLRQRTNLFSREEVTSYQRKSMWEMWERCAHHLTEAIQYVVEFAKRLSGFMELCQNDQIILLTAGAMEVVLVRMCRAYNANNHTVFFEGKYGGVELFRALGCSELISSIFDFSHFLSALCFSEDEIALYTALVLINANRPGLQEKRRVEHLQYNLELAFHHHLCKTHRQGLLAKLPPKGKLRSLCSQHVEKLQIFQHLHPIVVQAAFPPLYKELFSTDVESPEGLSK
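Compounds are pin-transferred onto Drosophila Schneider cells expressing a copper-inducible Gal4–ROR gamma transactivation domain fusion. After 1 hr, copper sulfate is added to 700 uM final; luciferase is read 20 hr later.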
SW480 rerep = induces DNA re-replication in SW480 colon adenocarcinoma cells; SW480 DNA re-replication, Hoechst DNA content imaging, 48 h; Potency, µM (top dose mostly 46.1 µM), for the others: at the top dose re-replication activation, usual class: activators; 340,000 compounds, 1.8% hits; AID 624297; note: % of control where 0% means no effect; nearly all actives have a fitted effect of over 55% in size
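SW480 cells exposed to compounds for 48 hr at 37 C, 5% CO2, then Hoechst-stained 40 min. Nuclear DNA content imaged by fluorescence scanning (405 nm excitation, 500-530 nm emission); re-replication scored as increased high-intensity nuclei.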
ELG1 repair inh = inhibitors of ELG1-dependent DNA repair in HEK293T cells; HEK293T ELG1-luciferase reporter, luminescence, 16 h; DNA damage induced by 5-fluorouridine; Potency, µM (doses to about 46.1 µM), for inactives: top-dose activity change, negative = inhibition, hits mostly inhibitors; 330,000 compounds, 2.3% hits; note: % is set by controls: 0 for no effect and ±100 for the full control effect; nearly all actives have a fitted effect of over 55% in size
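DMSO vehicle served as the neutral condition. Each well held 2,000 cells given 5-fluorouridine plus compound; after 16 hr at 37 °C/5% CO2, ONE-Glo was added and luciferase measured 30 min later.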
Gal4-VP16 FLuc = Gal4-VP16 reporter inhibition counter-screen; Potency, µM (highest dose often 53.6 µM), for the others: at the highest dose activity, negative = inhibition, usual class: inhibitors; 310,000 compounds, 3.5% hits; Drosophila S2 Gal4-VP16 UAS-luciferase, luminescence, 20 h; AID 2546;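 note: Gal4-VP16 expression switched on by copper sulfate through the metallothionein promoter; % is set by controls: 0 for no effect and ±100 for the full control effect; nearly all actives have a fitted effect of over 50% in size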
Numbers without * were called inactive; [ ] = remark or other dose. Calls come from the whole dose curve; as a rule, active = well fitted curve in the direction sought with a large enough effect; inconclusive = small, poorly fitted or top-dose-only effect, or another doubt; inactive = no such curve, though single readings can be large; an effect the other way counts as inactive or inconclusive. Potency is the fitted concentration of half-maximal effect.

`CCCCCC(=O)NNC1=NCC(Cc2ccccc2)S1` (stereo unspecified) gave MCF10A rereplic -3%, RORg inh 1.4µM*, SW480 rerep 0%, ELG1 repair inh 0% and Gal4-VP16 FLuc inconclusive.
CCc1c(C)nc2ncnn2c1NCCc1ccc(OC)c(OC)c1 was read as MCF10A rereplic -7%, RORg inh inconclusive, SW480 rerep -2%, ELG1 repair inh 12µM* and Gal4-VP16 FLuc 2%.
`CCOC(=O)c1c(NC(=O)CSc2nc3ccccc3[nH]2)sc2c1CC(C)(C)NC2(C)C` gave MCF10A rereplic inconclusive, SW480 rerep 16µM* and ELG1 repair inh inconclusive.
`CC(=O)c1cccc(NC(=S)NCCc2ccc(Cl)cc2)c1` gave MCF10A rereplic 14%, RORg inh 13µM*, SW480 rerep 0%, ELG1 repair inh inconclusive and Gal4-VP16 FLuc inconclusive.
For O=c1c(-c2cccs2)nc2cncnc2n1-c1ccccc1 the results were RORg inh 10% and Gal4-VP16 FLuc 8%.
For Cc1ccc(S(=O)(=O)N[C@@H](Cc2ccccc2)C(=O)CCl)cc1 the results were MCF10A rereplic 2.3µM*, RORg inh inconclusive, SW480 rerep inconclusive, ELG1 repair inh 16µM* and Gal4-VP16 FLuc 16µM*.
Screening Cc1cc([N+](=O)[O-])ccc1N=Nc1c(N)[nH]n(-c2ccccc2)c1=O returned MCF10A rereplic 12%, RORg inh 18%, SW480 rerep -3%, ELG1 repair inh 4% and Gal4-VP16 FLuc -3%.
Cc1ccc(SCc2nc3ccccc3n2CC(=O)Nc2ccc(Cl)cc2)cc1 was read as MCF10A rereplic inconclusive, RORg inh -9%, SW480 rerep 16%, ELG1 repair inh 7.3µM* and Gal4-VP16 FLuc inconclusive.
For Cc1ccc(S(=O)(=O)c2c(N)n(Cc3ccco3)c3nc4ccccc4nc23)cc1 the results were MCF10A rereplic inconclusive, RORg inh 36%, SW480 rerep inconclusive, ELG1 repair inh -11% and Gal4-VP16 FLuc -6%.
For CCOC(=O)CC1(NC(=O)C2CCC(=O)N(Cc3ccccc3F)C2)CCCCC1 (stereo unspecified) the results were MCF10A rereplic 1%, RORg inh 12%, SW480 rerep -30%, ELG1 repair inh 29% and Gal4-VP16 FLuc -4%.
O=C(Nc1ccc(N2CCN(C(=O)c3ccccc3)CC2)c(Cl)c1)c1ccc(Br)o1 was read as MCF10A rereplic inconclusive, RORg inh 37%, SW480 rerep 14%, ELG1 repair inh 12µM* and Gal4-VP16 FLuc inconclusive.
CCN1CCN(C2=C(NS(=O)(=O)c3ccc(C)cc3)C(=O)c3ccccc3C2=O)CC1 was read as MCF10A rereplic 12%, RORg inh inconclusive, SW480 rerep 21µM*, ELG1 repair inh -7% and Gal4-VP16 FLuc -18%.
Screening Cc1cc(C)c2c(c1)/C(=N/NC(=O)c1cc(C)oc1C)CCC2 returned MCF10A rereplic inconclusive, RORg inh -2%, SW480 rerep 2.9µM*, ELG1 repair inh 12% and Gal4-VP16 FLuc -10%.
For O=C(N/N=C/c1ccco1)c1cccc(N2CCCC2=O)c1 the results were MCF10A rereplic 1%, RORg inh inconclusive, SW480 rerep 0%, ELG1 repair inh inconclusive and Gal4-VP16 FLuc 1%.
Oc1c(Cl)cccc1C=Nc1cc(C(F)(F)F)ccc1N1CCCC1 was read as MCF10A rereplic 6%, RORg inh 11µM*, SW480 rerep -4%, ELG1 repair inh -5% and Gal4-VP16 FLuc inconclusive.
`N#Cc1ccc(S(=O)(=O)N2CCC(C(=O)N3CCN(Cc4ccc5c(c4)OCO5)CC3)CC2)cc1` gave MCF10A rereplic -1%, SW480 rerep -25% and ELG1 repair inh inconclusive.
Screening COC(=O)[C@@]1(Cc2ccccc2)[C@H]2c3cc(C(=O)N(C)C)n(Cc4ccccc4)c3C[C@H]2CN1C(=O)c1ccccc1 returned RORg inh -8% and Gal4-VP16 FLuc -5%.
COc1ccc(S(=O)(=O)N2c3ccccc3OCC2c2ccccc2)cc1 (stereo unspecified) was read as MCF10A rereplic 5.8µM*, RORg inh inconclusive, SW480 rerep 3.7µM*, ELG1 repair inh inconclusive and Gal4-VP16 FLuc inconclusive.
O=C1[C@@H]2[C@H](C(=O)N1CC(O)COCc1ccccc1)C1C=C[C@H]2C1 (stereo partly specified) was read as MCF10A rereplic 25% and SW480 rerep 4%.
CC1CC(C)CN(C(=O)c2ccc(NS(=O)(=O)c3ccc4[nH]c(=O)[nH]c4c3)cc2)C1 (stereo unspecified) was read as MCF10A rereplic 3%, SW480 rerep -9% and ELG1 repair inh 9%.
O=C1C2CCCCC2C(=O)N1c1ccc(NC2CCCCC2)c([N+](=O)[O-])c1 (stereo unspecified) was read as MCF10A rereplic 21%, RORg inh 30%, SW480 rerep -3%, ELG1 repair inh 5% and Gal4-VP16 FLuc -13%.
For Cc1ccc(N(CC(=O)NCc2ccco2)C(=O)CCC(=O)Nc2ccccn2)c(C)c1 the results were MCF10A rereplic 1%, RORg inh -14%, SW480 rerep 1%, ELG1 repair inh -5% and Gal4-VP16 FLuc -1%.
For Cc1cc(C(=O)Nc2nc3c(C)cccc3s2)c(C)o1 the results were MCF10A rereplic 25%, RORg inh inconclusive, SW480 rerep 0%, ELG1 repair inh 30% and Gal4-VP16 FLuc inconclusive.
C=CCn1c(=O)c2ccccc2n2c(SCC(=O)Nc3sc(C)c(CC)c3C(=O)OCC)nnc12 was read as MCF10A rereplic inconclusive, RORg inh -9%, SW480 rerep -41%, ELG1 repair inh inconclusive and Gal4-VP16 FLuc 3%.
NC1(C(=O)O)CSSC1 was read as MCF10A rereplic 10µM* and SW480 rerep inconclusive.
`O=C(NC(=S)Nc1nc2c(s1)CCCC2)c1ccccc1` gave MCF10A rereplic 3%, RORg inh 0.56µM*, SW480 rerep -80%, ELG1 repair inh inconclusive and Gal4-VP16 FLuc 0.63µM*.
Screening Cc1nc(-c2cccnc2)sc1C(=O)N/N=C/c1ccccc1Cl returned MCF10A rereplic 2%, RORg inh 3%, SW480 rerep -11%, ELG1 repair inh -7% and Gal4-VP16 FLuc 0%.
For COc1ccc2nc(NC(=O)C3CCN(S(=O)(=O)c4cccnc4)CC3)sc2c1 the results were MCF10A rereplic 24%, RORg inh 19%, SW480 rerep 19%, ELG1 repair inh inconclusive and Gal4-VP16 FLuc 3%.
Screening CN(C)c1ccc(/C=C/c2nc3ccccc3c(=O)n2CCO)cc1 returned MCF10A rereplic 16µM*, RORg inh 15%, SW480 rerep inconclusive, ELG1 repair inh 8% and Gal4-VP16 FLuc -7%.
For CCCC(C)NC(=O)c1sc2nc3n(c(=O)c2c1C)CCC3 (stereo unspecified) the results were MCF10A rereplic 7%, RORg inh 29%, SW480 rerep -9%, ELG1 repair inh 8% and Gal4-VP16 FLuc 23%.

From PubChem BioAssay
